Bioassay records (PubChem BioAssay)
PfHsp90 yeast 2 – inhibits growth of yeast expressing Plasmodium falciparum Hsp90 | S. cerevisiae expressing PfHsp90, BacTiter-Glo ATP, 48 h; yeast lacking PDR1 and PDR3 efflux regulators | inhibition, % at 9.4 µM | hit rate 0.32% among 310,000 | AID 504621;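 active = every replicate shows inhibition above about 80%, whatever the replicate mean, limit read from the data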
TIM10 inh – growth inhibitors of TIM10 yeast strain | S. cerevisiae TIM10 strain growth, BacTiter-Glo luminescence, 24 h | inhibition, % at 10 µM | hit rate 1.4% among 330,000 | AID 463195;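 active = inhibition of 40% or more at the single tested concentration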;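 also: wild-type TIM10 isogenic control strain grown at permissive 25 °C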
Rce1 inhib – yeast Ras-converting enzyme inhibition; Q03530; yeast membranes, quenched prenylated peptide cleavage fluorescence; calls only; hit rate 0.27% among 290,000;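 active = fall in fluorescence gain of 50% or more versus controls, with final raw signal at or below 3038400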
Target sequence (Q03530 whole entry, looked up): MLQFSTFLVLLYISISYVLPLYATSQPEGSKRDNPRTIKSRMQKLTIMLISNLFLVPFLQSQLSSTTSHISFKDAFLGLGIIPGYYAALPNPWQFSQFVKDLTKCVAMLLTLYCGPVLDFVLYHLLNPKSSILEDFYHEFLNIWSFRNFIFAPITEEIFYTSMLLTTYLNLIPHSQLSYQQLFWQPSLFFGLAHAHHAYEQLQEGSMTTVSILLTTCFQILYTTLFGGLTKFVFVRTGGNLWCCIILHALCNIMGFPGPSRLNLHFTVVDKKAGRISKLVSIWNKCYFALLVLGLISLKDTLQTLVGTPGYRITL
tim23-1 inh – growth inhibitors of tim23-1 mutant yeast. S. cerevisiae tim23-1 growth, BacTiter-Glo luminescence, 24 h. inhibition, % at 20 µM. hit rate 1.3% among 330,000;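 active = growth inhibition of the mutant yeast at or above 50%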;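 also: temperature-sensitive mutant grown at 25 °C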
tim10-1 inh – growth inhibitors of tim10-1 mutant yeast; S. cerevisiae tim10-1 ts strain growth, BacTiter-Glo, 24 h; inhibition, % at 20 µM; hit rate 2.2% among 330,000; AID 463190;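 active = inhibition of at least 40%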;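 also: mutant grown at 25 °C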
tim10-1 confirm – tim10-1 yeast growth inhibition, confirmed | hit rate 56% among 7,400 | inhibition, % at 20 µM | shares compounds with tim10-1 inh | S. cerevisiae tim10-1 ts strain growth, BacTiter-Glo, 24 h;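 active = inhibition of yeast growth at or above a set limit in either of two repeat tests at 20 µM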;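 also: tim10-1 mutant grown at permissive 25 °C to find synthetic lethal compounds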
tim10 confirm – confirmation of TIM10 yeast growth inhibitors; shares compounds with TIM10 inh; S. cerevisiae tim10 strain growth, BacTiter-Glo luminescence, 24 h; inhibition, % at 10 µM; hit rate 63% among 4,600; AID 463215;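 active = inhibition of yeast growth at or above a set limit in either of two replicates at 10 µM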; also: this counterscreen used the strain with wild-type TIM10
tim23-1 conf – confirmation of tim23-1 mutant yeast growth inhibitors | shares compounds with tim23-1 inh | S. cerevisiae tim23-1 growth, BacTiter-Glo luminescence, 24 h | inhibition, % at 20 µM | hit rate 83% among 4,400;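 active = inhibition above about 39% in either of two replicate wells at 20 µM, limit read from the data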;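 also: temperature-sensitive tim23-1 mutant grown at 25 °C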
Hits are given with their value. Sampled rows, rich in hits. Any-hit rate of the full collection: about 3.7%.

What do the screens show for `c1ccc2c(c1)OCCc1c-2[nH]c2ccccc12`?
PfHsp90 yeast 2: inactive; TIM10 inh: inactive; Rce1 inhib: inactive; tim23-1 inh: 60.8; tim10-1 inh: 46.2; tim10-1 confirm: 41.5; tim23-1 conf: 58.0

How did COC(=O)N/N=C/c1sc(N2CCCCC2)nc1-c1cccs1 do in these assays?
PfHsp90 yeast 2: inactive; TIM10 inh: inactive; Rce1 inhib: inactive; tim23-1 inh: 53; tim10-1 inh: 45; tim10-1 confirm: 33; tim23-1 conf: 47

Results for CC(=O)Nc1ccc(C(=O)OCc2ccc(Cl)c(Cl)c2)cc1 ?
PfHsp90 yeast 2: inactive; TIM10 inh: 41.7; Rce1 inhib: inactive; tim23-1 inh: inactive; tim10-1 inh: 49.6; tim10-1 confirm: 31.7; tim10 confirm: inactive

What do the screens show for `Cc1ccccc1N1CCN(S(=O)(=O)c2ccc3oc(=O)ccc3c2)CC1`?
PfHsp90 yeast 2: inactive; TIM10 inh: 41.9; Rce1 inhib: inactive; tim23-1 inh: 68.0; tim10-1 inh: 79.5; tim10-1 confirm: 65.1; tim10 confirm: 54.1; tim23-1 conf: 56.5

How did Cc1ccc(N=C2SC(C(=O)Nc3ccc(OC(F)(F)F)cc3)C(N)=C2C(=O)Nc2c(C)cc(C)cc2C)cc1 (configuration not stated) do in these assays?
PfHsp90 yeast 2: inactive

How did CCn1c2ccccc2c2cc(NC(=O)CSc3nccc(=O)[nH]3)ccc21 do in these assays?
PfHsp90 yeast 2: inactive; TIM10 inh: inactive; Rce1 inhib: inactive; tim23-1 inh: inactive; tim10-1 inh: inactive

Results for COc1ccccc1OCC(=O)Nc1ccc(S(=O)(=O)N2CCCCCC2)cc1 ?
PfHsp90 yeast 2: inactive; TIM10 inh: inactive; Rce1 inhib: inactive; tim23-1 inh: inactive; tim10-1 inh: inactive

What do the screens show for `O=S(=O)(c1cccc2cccnc12)N1CCCCC1`?
TIM10 inh: inactive; tim23-1 inh: inactive; tim10-1 inh: inactive

Results for CC(O)CNC1c2ccccc2CC1O (configuration not stated) ?
PfHsp90 yeast 2: inactive

What do the screens show for `CCCn1c(/C=C/c2ccccc2)nc2ccccc21`?
PfHsp90 yeast 2: inactive; TIM10 inh: 42; Rce1 inhib: inconclusive; tim23-1 inh: inactive; tim10-1 inh: 42; tim10-1 confirm: inactive; tim10 confirm: inactive

How did Cc1ccccc1C(=O)Nc1ccccc1C(=O)N/N=C\c1ccco1 do in these assays?
PfHsp90 yeast 2: inactive; TIM10 inh: inactive; Rce1 inhib: inactive; tim23-1 inh: inactive; tim10-1 inh: inactive

How did COc1cc(C(=O)NCC(=O)N/N=C(C)\C=C\c2ccccc2)cc(OC)c1OC do in these assays?
PfHsp90 yeast 2: inactive; TIM10 inh: inactive; Rce1 inhib: inactive; tim23-1 inh: inactive; tim10-1 inh: inactive

Results for Fc1ccc(NC(=S)NN=Cc2ccccc2Cl)cc1 ?
PfHsp90 yeast 2: inactive

How did c1ccc(C[C@H]2CN=C(Nc3ccccc3)N2CCCC2CCCC2)cc1 do in these assays?
PfHsp90 yeast 2: inactive; TIM10 inh: inactive; Rce1 inhib: inactive; tim23-1 inh: inactive; tim10-1 inh: inactive

What do the screens show for `O=C(N/N=C/c1cc(Br)cc(Br)c1O)c1ccncc1`?
TIM10 inh: 45.4; Rce1 inhib: inactive; tim23-1 inh: 64.7; tim10-1 inh: inactive; tim10 confirm: 51.2; tim23-1 conf: 65.2

What do the screens show for `CC(C)CC(=O)NC1(C(F)(F)F)C(=O)N(CC(C)C)C2=C1C(=O)CC(C)(C)C2` (configuration not stated)?
PfHsp90 yeast 2: inactive; TIM10 inh: inactive; Rce1 inhib: inactive; tim23-1 inh: inactive; tim10-1 inh: inactive

How did OCCOCCNc1ncnc2c1c(-c1ccccc1)cn2-c1ccccc1 do in these assays?
PfHsp90 yeast 2: inactive; TIM10 inh: inactive; Rce1 inhib: inactive; tim23-1 inh: 50.3; tim10-1 inh: 46.9; tim10-1 confirm: inactive; tim23-1 conf: 46.4

What do the screens show for `N#C/C(=C/c1ccc(N2CCCCC2)o1)c1cccc(F)c1`?
PfHsp90 yeast 2: inactive; TIM10 inh: 46.4; Rce1 inhib: inactive; tim23-1 inh: inactive; tim10-1 inh: 55.3; tim10-1 confirm: 50.6; tim10 confirm: inactive

What do the screens show for `Cc1cc2n(n1)C(c1c[nH]c3ccccc13)Nc1ccccc1-2` (configuration not stated)?
PfHsp90 yeast 2: 125; TIM10 inh: 40; Rce1 inhib: inactive; tim23-1 inh: 71; tim10-1 inh: 60; tim10-1 confirm: 34; tim10 confirm: 33; tim23-1 conf: inactive

How did O=C(CNC(=O)c1ccccc1)NCc1nc2ccccc2[nH]1 do in these assays?
PfHsp90 yeast 2: inactive; TIM10 inh: inactive; Rce1 inhib: inactive; tim23-1 inh: inactive; tim10-1 inh: inactive

What do the screens show for `O=C(NCCC1=CCCCC1)c1c(O)nc2ccccn2c1=O`?
PfHsp90 yeast 2: inactive; TIM10 inh: inactive; Rce1 inhib: inactive; tim23-1 inh: 56; tim10-1 inh: 51; tim10-1 confirm: inactive; tim23-1 conf: 56

How did COC(C/C=C\C(=O)[C@@H](C)OCc1ccccc1)OC do in these assays?
TIM10 inh: inactive; Rce1 inhib: inactive; tim23-1 inh: 52; tim10-1 inh: 41; tim10-1 confirm: inactive; tim23-1 conf: 45

What do the screens show for `Cc1ccccc1-n1nc(C)c2cc(C(=O)N3CCN(S(=O)(=O)c4ccc(Cl)cc4)CC3)sc21`?
PfHsp90 yeast 2: inactive; TIM10 inh: inactive; Rce1 inhib: inactive; tim23-1 inh: inactive; tim10-1 inh: inactive

How did Cc1cccc(OCC(=O)O/N=C(\N)Cc2ccc(Cl)cc2)c1 do in these assays?
PfHsp90 yeast 2: inactive; TIM10 inh: 72; Rce1 inhib: inactive; tim23-1 inh: 75; tim10-1 inh: 57; tim10-1 confirm: 40; tim10 confirm: 84; tim23-1 conf: 70

How did O=c1oc(CCCO)cc2ccc(C#Cc3ccsc3)cc12 do in these assays?
PfHsp90 yeast 2: inactive; TIM10 inh: inactive; tim23-1 inh: inactive; tim10-1 inh: inactive

What do the screens show for `CN(C)c1ccc(/C=N/n2c(-c3ccccc3Br)n[nH]c2=S)cc1`?
PfHsp90 yeast 2: inactive; TIM10 inh: 41; Rce1 inhib: inactive; tim23-1 inh: inactive; tim10-1 inh: 42; tim10-1 confirm: inactive; tim10 confirm: inactive

How did COc1ccccc1C/C(N)=N/OC(=O)c1cccc([N+](=O)[O-])c1 do in these assays?
TIM10 inh: 81; Rce1 inhib: inactive; tim23-1 inh: 70; tim10-1 inh: 52; tim10-1 confirm: 41; tim10 confirm: 86; tim23-1 conf: 67

How did COc1ccc(C2/C=C\CN(C(=O)Nc3ccccc3)CC(=O)N2Cc2ccc(F)cc2)cc1 (configuration not stated) do in these assays?
TIM10 inh: inactive; Rce1 inhib: inactive; tim23-1 inh: inactive; tim10-1 inh: inactive
